# Assay results published in PubChem BioAssay AID588727 (Southern Research Specialized Biocontainment Screening …, 2011).
# In all, about 350,000 compounds went through this assay and about 450 (0.13%) were called active. No rule for the calls is given here. Not all results are given here. Results with a measured potency or affinity are listed apart.
# Test: inhibitors of VEEV TC-83 cytopathic effect, confirmation, Vero cells (AID 588727)
# Settings: VEEV TC-83 cytopathic effect inhibition, at 20 µM
# [1] = measured here: 10K pilot screen inhibition, stronger effect = higher value
# [2] = stronger effect = higher value unless noted
structure (smiles),measurement,setting,value
O=c1[nH]c(CSc2ncccn2)nc2c1cnn2-c1ccccc1,inhibition,stronger effect = higher value,5.59% (inactive)
same,inhibition,[1],3.44%
c1ccc(-n2ncc3c2ncn2nc(CSc4nc5ccccc5s4)nc32)cc1,inhibition,[2],inactive
CCc1ccc(OCC(=O)Nc2nnc(-c3ccco3)s2)cc1,inhibition,[2],0.88% (inactive)
Fc1ccc(-n2ncc3c(SCc4cccnc4)ncnc32)cc1,inhibition,[2],3.59% (inactive)
Cc1ccc(-n2ncc3c(NCc4ccccn4)ncnc32)c(C)c1,inhibition,[2],1.72% (inactive)
Cc1ccc(-n2ncc3c(NCc4cccnc4)ncnc32)c(C)c1,inhibition,[2],1.66% (inactive)
CSc1ncnc2c1cnn2-c1ccc(C)cc1C,inhibition,[2],8.17% (inactive)
COc1ccc(C(C(=O)NCC2CCCO2)N(Cc2ccc(F)cc2)C(=O)CNC(=O)c2ccco2)cc1OC (centres undefined),inhibition,[2],1.15% (inactive)
Cc1cc(O)ccc1N1C(=O)c2cccc3cc([N+](=O)[O-])cc(c23)C1=O,inhibition,[2],inactive
O=C1c2cccc3cc([N+](=O)[O-])cc(c23)C(=O)N1c1nncs1,inhibition,[2],inactive
Cc1ccc(C)c(OCc2cc(C(=O)N3CCN(c4ccccc4C)CC3C)no2)c1 (centres undefined),inhibition,[2],4.26% (inactive)
Cc1cc(C(=O)N(Cc2nnc(-c3ccc(Cl)cc3)o2)C(C)C)c2ccccc2n1,inhibition,[2],8.49% (inactive)
c1ccc(-c2nc(-c3ccccn3)no2)cc1,inhibition,[2],inactive
c1ccc(-c2cnnc(-c3ccccn3)n2)cc1,inhibition,[2],2.25% (inactive)
CCCCn1c(N)c(N(CCC(C)C)C(=O)CSc2nnc3ccccn23)c(=O)[nH]c1=O,inhibition,[2],0.96% (inactive)
COCCCNC(=O)/C=C/c1ccc(Cl)cc1,inhibition,[2],inactive
CN(C)CCCNC(=O)/C=C/c1ccc2c(c1)OCO2,inhibition,stronger effect = higher value,0.85% (inactive)
same,inhibition,[1],1.09%
Cc1cc(-c2nnc(CCC(=O)NC(C)c3ccc(F)cc3)o2)no1 (centres undefined),inhibition,stronger effect = higher value,0.09% (inactive)
same,inhibition,[1],1.8%
Nc1nnc(SCC(=O)OCC(=O)Nc2ccc(Br)cc2F)s1,inhibition,[2],1.19% (inactive)
COc1ccc(S(=O)(=O)N2CCOCC2)cc1C(=O)NCc1ccccc1CN1CCCC1,inhibition,[2],0.08% (inactive)
CCc1ccc(-c2nc(CSCC(=O)NCCCN3CCCC3=O)c(C)o2)cc1,inhibition,[2],3.51% (inactive)
CCCOc1ccccc1/C=C1\SC(N)=NC1=O,inhibition,[2],2.5% (inactive)
O=C1N=C(N2CCCCC2)S/C1=C\c1ccccc1F,inhibition,[2],0.16% (inactive)
CCOC(=O)C1CCCN(c2oc(-c3ccc(OC)cc3)nc2C#N)C1 (centres undefined),inhibition,[2],2.16% (inactive)
O=C(COC(=O)COc1ccccc1)NCCc1ccccc1,inhibition,[2],0.2% (inactive)
CCC(=NC(C)c1ccccc1)c1c(O)[nH]c(=O)[nH]c1=O (centres undefined),inhibition,[2],1.39% (inactive)
CCn1c(SCC(=O)N/N=C/c2ccc(OC)c(OC)c2)nc2ccccc21,inhibition,stronger effect = higher value,4.2% (inactive)
same,inhibition,[1],2.22%
C=CCSc1nc2ccccc2n1C(=O)/C=C/c1cc(OC)c(OC)c(OC)c1,inhibition,[2],2.65% (inactive)
CC(=O)N1CCC(N(CCCOC(C)C)S(=O)(=O)c2ccc([N+](=O)[O-])cc2)CC1,inhibition,[2],inactive
Cc1oc(-c2ccccc2Cl)nc1CSCC(=O)O,inhibition,[2],1.08% (inactive)
Cc1ccc(-c2nc(CSCC(=O)N3CCCC3)c(C)o2)cc1,inhibition,[2],inactive
O=C(NC(=S)NCCO)c1cn(-c2ccccc2)nc1-c1ccccc1,inhibition,[2],1.03% (inactive)
CCN(CC)CCNC(=S)NC(=O)c1cn(-c2ccccc2)nc1-c1ccc(OC)cc1,inhibition,[2],inactive
Cc1onc(-c2ccccc2)c1C(=O)NC(=S)NNC(=O)c1ccncc1,inhibition,[2],1.78% (inactive)
COc1ccc(NC(=O)c2cn(-c3ccccc3)nc2-c2ccncc2)cc1,inhibition,[2],8.65% (inactive)
Cc1onc(-c2ccccc2)c1C(=O)Nc1sc2c(c1C#N)CCC2,inhibition,[2],"2.67% [measured here: 10K pilot screen inhibition, stronger effect = higher value]"
same,outcome,[2],inactive
Cc1ccc(NC(=O)Nc2nnc(-c3ccccc3F)s2)cc1,inhibition,[2],0.72% (inactive)
Cc1ccc(S(=O)(=O)N(C)c2ccc(C(=O)Nc3c(C)n(C)n(-c4ccccc4)c3=O)cc2)cc1,inhibition,[2],2.04% (inactive)
Cn1ncc(Br)c1C(=O)O,inhibition,stronger effect = higher value,0.63% (inactive)
same,inhibition,[1],1.4%
CCC1CSC(Nc2ccc(C(=O)/C=C/c3ccc(Br)cc3)cc2)=N1 (centres undefined),inhibition,[2],0.39% (inactive)
CCC1CSC(Nc2ccc(C(=O)/C=C/c3cccc(C)c3)cc2)=N1 (centres undefined),inhibition,[2],32.8% (inactive)
CC1=C(C(=O)NC2CCCc3c2cnn3-c2cccc(C)c2C)OCCO1 (centres undefined),inhibition,[2],1.75% (inactive)
O=C(NC1CCCc2c1cnn2-c1ccccc1F)c1ccncc1 (centres undefined),inhibition,[2],inactive
COc1ccc(C(=O)NC2CCCc3c2cnn3-c2cc(F)cc(F)c2)c(OC)n1 (centres undefined),inhibition,[2],0.41% (inactive)
COCCC(=O)NC1CCCc2c1cnn2-c1cccc(C)c1C (centres undefined),inhibition,[2],inactive
Cc1cc(C(=O)NC2CCCc3c2cnn3-c2cccc(C)c2C)n(C)n1 (centres undefined),inhibition,[2],inactive
O=C(NC1CCCc2c1cnn2-c1ccc(F)cc1F)c1ccccn1 (centres undefined),inhibition,[2],inactive
O=C(CSc1nnc(Cc2ccccc2)c(=O)[nH]1)Nc1ccccc1,inhibition,[2],1.19% (inactive)
CC1CCCC(=NNC(=O)C2COc3ccccc3O2)C1 (centres undefined),inhibition,[2],1.68% (inactive)
C=CCNc1n[nH]c(=S)s1,inhibition,[2],0.53% (inactive)
Cc1cc(/C=C(\C#N)C(=O)Nc2ccccc2)c(C)n1-c1cccnc1,inhibition,[2],4.21% (inactive)
CCC(NC(=O)Cc1c(C)c2cc3c(cc2oc1=O)OC(C)(C)CC3)C(=O)O (centres undefined),inhibition,[2],0.65% (inactive)
C(=N\N1CCN(C(c2ccccc2)c2ccccc2)CC1)/c1ccc2c(c1)OCO2,inhibition,[2],inactive
COC(=O)c1c(C)[nH]c(C(=O)C(C)OC(=O)c2c(C)noc2C)c1C (centres undefined),inhibition,[2],inactive
O=C1N=C(N2CCOCC2)SC1=C1CCCCC1,inhibition,[2],1.03% (inactive)
Cc1cccc(N2CCN(Cc3nc(-c4cccc(Cl)c4)oc3C)CC2)n1,inhibition,[2],inactive
Cc1cc(N2CCN(Cc3nc(-c4ccc(F)cc4)oc3C)CC2)cc(C)n1,inhibition,[2],0.13% (inactive)
Cc1ccccc1-c1nc(CN2CCC(C(=O)NCCCN3CCCC(C)C3)CC2)c(C)o1 (centres undefined),inhibition,[2],9.38% (inactive)
Cc1oc(-c2ccc(Cl)cc2)nc1CN1CCC(C(=O)NCCCN2CCOCC2)CC1,inhibition,[2],2.07% (inactive)
Cc1oc(-c2ccc(Cl)cc2)nc1CN1CCC(C(=O)NCC2CCCO2)CC1 (centres undefined),inhibition,[2],0.22% (inactive)
CCN(CCNC(=O)C1CCN(Cc2nc(-c3ccc(Cl)cc3)oc2C)CC1)c1ccccc1,inhibition,[2],inactive
CC(=O)c1cccc(-n2c(CCC(=O)O)ccc2-c2cccs2)c1,inhibition,[2],inactive
COc1ccc(-c2nnc(SCC(=O)c3cccs3)n2-c2ccc(Cl)cc2)cc1,inhibition,[2],8.15% (inactive)
O=C(N/N=C/c1cccnc1)C12CC3CC(CC(C3)C1)C2,inhibition,[2],2.16% (inactive)
Cc1[nH]c2ccc(F)cc2c1CCN(Cc1cccnc1)C(=S)Nc1cccc(F)c1,inhibition,[2],2.61% (inactive)
O=C(O)/C(=C\c1ccc(-c2ccc(F)cc2)o1)c1ccccc1,inhibition,[2],1.57% (inactive)
CN(C)CC1CC/C(=C\c2ccc(O)cc2)C1=O (centres undefined),inhibition,[2],inactive
COc1cccc(/C=C2/CCC(CN(C)C)C2=O)c1 (centres undefined),inhibition,[2],48.7% (inactive)
O=C(CSc1nc2c([nH]c3ccccc32)c(=O)n1-c1ccccc1F)NCC1CCCO1 (centres undefined),inhibition,[2],9.1% (inactive)
CCCN(Cc1nnc(-c2cccs2)o1)C(=O)c1cccc(S(=O)(=O)N2CCOCC2)c1,inhibition,[2],3.36% (inactive)
O=C(c1cc(S(=O)(=O)N2CCCCC2)ccc1F)N1CCCCC1,inhibition,[2],2.62% (inactive)
Cc1nn(-c2ccccn2)c(C)c1Oc1ccccc1O,inhibition,[2],0.59% (inactive)
Cc1cc(C)nc(-n2nc(C)c(Oc3ccccc3O)c2C)n1,inhibition,[2],2.08% (inactive)
CCOc1ccc(-c2ccc(SCc3ccccn3)nn2)cc1,inhibition,[2],8.3% (inactive)
Cc1[nH]c(C)c(S(=O)(=O)N2CCN(c3cccc(Cl)c3)CC2)c1C(=O)N1CCCC1,inhibition,[2],1.13% (inactive)
Cc1[nH]c(C)c(S(=O)(=O)N2CCN(c3cccc(C(F)(F)F)c3)CC2)c1C(=O)N1CCCC1,inhibition,[2],0.9% (inactive)
N=C1C(c2nc(-c3ccc(F)cc3)cs2)=C(O)CN1CCCN1CCOCC1,inhibition,stronger effect = higher value,1.67% (inactive)
same,inhibition,[1],0.31%
S=C(NCCCN1CCOCC1)N1CCN(c2nc(-c3ccc(Cl)cc3)cs2)CC1,inhibition,[2],1.38% (inactive)
CCc1cc(=O)oc2cc(C)cc(OC(C)C(=O)NCCN3CCOCC3)c12 (centres undefined),inhibition,[2],2.06% (inactive)
CC(C)CCSc1nc2ccccc2[nH]1,inhibition,[2],0.68% (inactive)
COc1ccc(OC)c(C(=O)COC(=O)COc2ccccc2F)c1,inhibition,[2],0.88% (inactive)
Cc1ccc(OCCCCN2CCC(C)CC2)c(Br)c1,inhibition,[2],0.3% (inactive)
Cc1ccc(OCCCCN2CCCCC2)c(Br)c1,inhibition,[2],inactive
CN(Cc1ccccc1)C(=O)COC(=O)c1cc(Cl)nc(Cl)c1,inhibition,[2],2.37% (inactive)
Cc1ccc(NC(=O)c2cccc(S(=O)(=O)N3CCN(C)CC3)c2)cc1F,inhibition,[2],inactive
COC(=O)c1c(NC(=O)c2ccccc2)sc2c1CC(C)(C)NC2(C)C,inhibition,[2],1.35% (inactive)
CCOc1ccc(C(=O)Nc2sc3c(c2C(=O)OC)CC(C)(C)NC3(C)C)cc1,inhibition,[2],10.2% (inactive)
COc1ccc(NC(=O)C2CCN(S(=O)(=O)c3cccc4nonc34)CC2)cc1,inhibition,[2],1.18% (inactive)
O=C(O)c1ccccc1NN=Cc1ccccc1,inhibition,[2],0.89% (inactive)
O=C(O)c1cccc(N/N=C/c2cc(Br)cc(Br)c2O)c1,inhibition,[2],0.48% (inactive)
COc1ccc(CN2CCN(c3ccccc3F)CC2)cc1O,inhibition,[2],0.89% (inactive)
CCc1ccc(Nc2nc(N3CCOCC3)nc(N3CCOCC3)n2)cc1,inhibition,[2],0.26% (inactive)
Cn1cc(Br)c(C(=O)NNC(=O)c2ccc(Cl)cc2)n1,inhibition,[2],0.65% (inactive)
CCCCC#Cc1cncc(C(=O)NN)c1,inhibition,[2],1.61% (inactive)
CC1CCN(c2ccc(C(=O)O)cc2NS(=O)(=O)c2ccc(Br)cc2)CC1,inhibition,[2],inactive
CC(=O)Nc1cccc(Oc2ncnc3scc(-c4ccccc4)c23)c1,inhibition,[2],11% (inactive)
CC(=O)Nc1cccc(Oc2ncnc3scc(-c4ccc(C)cc4)c23)c1,inhibition,[2],7.98% (inactive)
